Read-out in test [1]: Tissue Factor, F3 (gene 2152)
Put plainly: BSK_CASM3C_TissueFactor: BioMAP Diversity Plus: CASM3C Assay for Tissue Factor Biomarker Activity (AID 2283052).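 Further: cell surface tissue factor protein level read by ELISA.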 Particulars: primary human coronary artery smooth muscle cells; actives raise or lower the signal.

Read-out in test [2]: Interferon-gamma inducible Protein 10 (IP10), CXCL10 (gene 3627)
Put plainly: BSK_hDFCGF_IP10: BioMAP Diversity Plus: hDFCGF Assay for Interferon-gamma inducible Protein 10 (IP10) Biomarker Activity (AID 2283053). Particulars: primary human foreskin fibroblasts; actives raise or lower the signal. The gist of the method: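 IP-10 levels, quantified by ELISA, are taken from human foreskin fibroblast cultures 24 h after chemical treatment, with DMSO serving as negative control and baseline for bidirectional analysis.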

Read-out in test [3]: Urokinase-type plasminogen activator receptor (uPAR), PLAUR (gene 5329)
Kind of test: BSK_CASM3C_uPAR: BioMAP Diversity Plus: CASM3C Assay for Urokinase-type plasminogen activator receptor (uPAR) Biomarker Activity (AID 2283054).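 Further: cell-surface uPAR protein level quantified by ELISA.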 Particulars: primary human coronary artery smooth muscle cells; actives raise or lower the signal.

Read-out in test [4]: Vascular cell adhesion molecule 1 (VCAM1), VCAM1 (gene 7412)
Kind of test: BSK_CASM3C_VCAM1: BioMAP Diversity Plus: CASM3C Assay for Vascular cell adhesion molecule 1 (VCAM1) Biomarker Activity (AID 2283055).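 Further: VCAM-1 protein level quantified by ELISA on the cells.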 Particulars: primary human coronary artery smooth muscle cells; actives raise or lower the signal.

Read-out in test [5]: Collagen III, COL3A1 (gene 1281)
Kind of test: BSK_hDFCGF_CollagenIII: BioMAP Diversity Plus: hDFCGF Assay for Collagen III Biomarker Activity (AID 2283056). Particulars: primary human foreskin fibroblasts; actives raise or lower the signal. The essentials:
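Human foreskin fibroblast primary cultures sampled 24 h after dosing; Collagen III quantified by ELISA. Signal fitted bidirectionally against DMSO baseline.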

Read-out in test [6]: Epidermal growth factor receptor (EGFR), EGFR (gene 1956)
Kind of test: BSK_hDFCGF_EGFR: BioMAP Diversity Plus: hDFCGF Assay for Epidermal growth factor receptor (EGFR) Biomarker Activity (AID 2283057). Particulars: primary human foreskin fibroblasts; actives raise or lower the signal. The gist of the method:
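Measured by ELISA: EGFR levels on primary human foreskin fibroblasts 24 h after chemical treatment, analysed relative to DMSO with bidirectional fitting.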

Read-out in test [7]: Interleukin-8 (IL8), CXCL8 (gene 3576)
Kind of test: BSK_hDFCGF_IL8: BioMAP Diversity Plus: hDFCGF Assay for Interleukin-8 (IL8) Biomarker Activity (AID 2283058). Particulars: primary human foreskin fibroblasts; actives raise or lower the signal. The essentials: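 Primary human foreskin fibroblasts (hDFCGF system) dosed with chemical; IL-8 measured by ELISA 24 hours later. Bidirectional curve fitting relative to DMSO baseline; cytotoxicity tracked in parallel cultures by SRB total protein staining.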

Test [8] in a line: BSK_hDFCGF_Proliferation: Cell Proliferation Assessment in the BioMAP Diversity Plus: hDFCGF Assay (AID 2283059).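 Further: curves fitted for both rise and fall of signal versus DMSO baseline.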 Particulars: primary human foreskin fibroblasts. The gist of the method:
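Sub-confluent human foreskin fibroblast cultures receive test chemical […]. Relative cell number is quantified by sulforhodamine B staining (0.1%, after 10% TCA fixation) at 560 nm, with bidirectional fitting referenced to DMSO.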

Read-out in test [9]: Macrophage colony-stimulating factor (MCSF), CSF1 (gene 1435)
Put plainly: BSK_hDFCGF_MCSF: BioMAP Diversity Plus: hDFCGF Assay for Macrophage colony-stimulating factor (MCSF) Biomarker Activity (AID 2283060). Particulars: primary human foreskin fibroblasts; actives raise or lower the signal. The gist of the method:
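Human foreskin fibroblast primary cultures; M-CSF measured by ELISA 24 hours after chemical dosing. Bidirectional fitting relative to DMSO, with overt cytotoxicity tracked by parallel SRB total-protein staining (0.1% SRB, 10% TCA fixation, 560 nm).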

Test [10] can be described thus: BSK_hDFCGF_SRB: Viability Assessment in the BioMAP Diversity Plus: hDFCGF Assay (AID 2283061).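 Further: cells exposed to compound for 24 h before the read.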 Particulars: primary human foreskin fibroblasts. The gist of the method:
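Human foreskin fibroblasts in 96-well plates were treated 24 h. Total protein was measured by 0.1% SRB staining after 10% TCA fixation, read at 560 nm. Data were fitted bidirectionally against DMSO.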

Read-out in test [11]: Monokine induced gamma interferon (MIG), CXCL9 (gene 4283)
Put plainly: BSK_hDFCGF_MIG: BioMAP Diversity Plus: hDFCGF Assay for Monokine induced gamma interferon (MIG) Biomarker Activity (AID 2283063). Particulars: primary human foreskin fibroblasts; actives raise or lower the signal. The gist of the method:
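MIG/CXCL9 measured by ELISA 24 h after dosing primary human skin fibroblasts. Activity fitted in both directions against DMSO controls. Cytotoxicity was checked in parallel cultures by SRB staining read at 560 nm.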

Read-out in test [12]: Vascular cell adhesion molecule 1 (VCAM1), VCAM1 (gene 7412)
Put plainly: BSK_hDFCGF_VCAM1: BioMAP Diversity Plus: hDFCGF Assay for Vascular cell adhesion molecule 1 (VCAM1) Biomarker Activity (AID 2283065).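 On AC50: VCAM-1 protein level quantified by ELISA after 24 h chemical exposure.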 Particulars: primary human foreskin fibroblasts; actives raise or lower the signal. The essentials: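 Human foreskin fibroblast primary cells dosed with chemical, VCAM-1 measured by ELISA at 24 h. Bidirectional curve fitting relative to DMSO as negative control/baseline.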

Read-out in test [13]: Plasminogen activator inhibitor-1 (PAI1), SERPINE1 (gene 5054)
Put plainly: BSK_hDFCGF_PAI1: BioMAP Diversity Plus: hDFCGF Assay for Plasminogen activator inhibitor-1 (PAI1) Biomarker Activity (AID 2283066). Particulars: primary human foreskin fibroblasts; actives raise or lower the signal. The gist of the method:
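PAI-1 levels, determined by ELISA, served as the endpoint in human foreskin fibroblast cultures exposed to compound for 24 h, with DMSO as baseline.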

Read-out in test [14]: Intercellular Adhesion Molecule 1 (ICAM1), ICAM1 (gene 3383)
Put plainly: BSK_KF3CT_ICAM1: BioMAP Diversity Plus: KF3CT Assay for Intercellular Adhesion Molecule 1 (ICAM1) Biomarker Activity (AID 2283067). Particulars: primary human keratinocytes with fibroblasts; actives raise or lower the signal. The gist of the method:
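Human keratinocyte–foreskin fibroblast co-culture was treated for 24 h. Cell-surface ICAM-1 was quantified by ELISA, fitted bidirectionally relative to DMSO. Cytotoxicity was checked in parallel cultures by SRB total-protein staining.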

Read-out in test [15]: Interferon-gamma inducible Protein 10 (IP10), CXCL10 (gene 3627)
Put plainly: BSK_KF3CT_IP10: BioMAP Diversity Plus: KF3CT Assay for Interferon-gamma inducible Protein 10 (IP10) Biomarker Activity (AID 2283068). Particulars: primary human keratinocytes with fibroblasts; actives raise or lower the signal. The essentials:
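ELISA read-out of IP-10 after 24 h chemical dosing of human skin primary co-culture (keratinocytes, foreskin fibroblasts). Gain or loss of signal relative to DMSO, bidirectional curve fit.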

Test [16] is described as follows: BSK_KF3CT_SRB: Viability Assessment in the BioMAP Diversity Plus: KF3CT Assay (AID 2283069).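 Further: total protein by sulforhodamine B staining as a cytotoxicity measure; read 24 h after compound addition; fitted for both signal gain and loss against DMSO baseline.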 Particulars: primary human keratinocytes with fibroblasts. The essentials:
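Human keratinocyte and foreskin fibroblast co-culture exposed to chemical for 24 h. Total protein measured in parallel cultures by 0.1% sulforhodamine B staining after 10% TCA fixation, read at 560 nm; bidirectional fit relative to DMSO.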

Read-out in test [17]: Interleukin-1 alpha (IL1a), IL1A (gene 3552)
Kind of test: BSK_KF3CT_IL1a: BioMAP Diversity Plus: KF3CT Assay for Interleukin-1 alpha (IL1a) Biomarker Activity (AID 2283070). Particulars: primary human keratinocytes with fibroblasts; actives raise or lower the signal. The gist of the method:
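Primary human keratinocyte plus foreskin fibroblast co-culture, dosed and measured at 24 h in 96-well plates. IL-1a level quantified by ELISA; bidirectional fit relative to DMSO.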

Read-out in test [18]: TIMP metallopeptidase inhibitor 2 (TIMP2), TIMP2 (gene 7077)
Put plainly: BSK_KF3CT_TIMP2: BioMAP Diversity Plus: KF3CT Assay for TIMP metallopeptidase inhibitor 2 (TIMP2) Biomarker Activity (AID 2283071). Particulars: primary human keratinocytes with fibroblasts; actives raise or lower the signal. The gist of the method:
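Keratinocyte–fibroblast co-culture, 24 h exposure; TIMP-2 ELISA, DMSO-normalised bidirectional fit. Parallel SRB (0.1%, TCA-fixed, 560 nm) total-protein staining gauges cytotoxicity.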

Read-out in test [19]: TIMP metallopeptidase inhibitor 1 (TIMP1), TIMP1 (gene 7076)
Kind of test: BSK_hDFCGF_TIMP1: BioMAP Diversity Plus: hDFCGF Assay for TIMP metallopeptidase inhibitor 1 (TIMP1) Biomarker Activity (AID 2283062). Particulars: primary human foreskin fibroblasts; actives raise or lower the signal. The essentials:
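Human foreskin fibroblast primary cultures dosed for 24 h; secreted/surface TIMP-1 quantified by ELISA. Bidirectional curve fitting against DMSO baseline; cytotoxicity tracked in parallel cultures by SRB total-protein staining.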

Read-out in test [20]: Matrix Metallopeptidase 1 (MMP1), MMP1 (gene 4312)
Put plainly: BSK_hDFCGF_MMP1: BioMAP Diversity Plus: hDFCGF Assay for Matrix Metallopeptidase 1 (MMP1) Biomarker Activity (AID 2283064). Particulars: primary human foreskin fibroblasts; actives raise or lower the signal. The essentials:
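Primary human foreskin fibroblasts exposed to chemicals for 24 h; MMP1 measured by ELISA. Cytotoxicity tracked by SRB staining in parallel cultures; bidirectional fit relative to DMSO.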

The source holds several records for some structures; these can differ, active in one and inactive in another. Calls of active or inactive are those of the source. How the source made its calls: active means hit-call score of the fitted dose curve at least 0.9, where 1 is the maximum; inactive means score below 0.9.

In general, AC50 refers to the concentration giving half of the maximal activity seen. On to `C=C(C)C(=O)OCCC(F)(F)C(F)(F)C(F)(F)C(F)(F)C(F)(F)C(F)(F)F`, for which the outcome in test [1], in [2], in test [3], in test [4], in test [5] and in test [6] was inactive. For the same compound, the result in [7], in test [8], in [9], in test [10], in [11] and in [12] was inactive. The outcome in test [13], in test [14], in [15], in test [16], in test [17] and in [18] was inactive. In addition, the half-maximal activity concentration (AC50) was 13.8 µM (active) in test [8] and 23.2 µM (active) in [9].

Take `CCCCCCCCCCCCCCCS(=O)(=O)Oc1ccccc1`: the outcome in [1], in test [2], in [3], in [4], in test [5] and in test [6] was inactive. Moreover, the outcome in test [7], in [8], in test [9], in test [10], in test [19] and in test [11] was inactive. For the same compound, the outcome in test [20], in test [12], in test [13], in test [14], in test [15] and in [16] was inactive. Besides, the result in test [17] and in test [18] was inactive.

As to `CCc1nn(C2CCCCC2)c2cc(C3(C#N)CCC(C(=O)O)CC3)ccc12` (stereo not drawn), the outcome in test [1], in test [7], in test [14], in test [16] and in test [17] was inactive. Moreover, the AC50 in test [2] is 4.83 µM (active); in [3], 1.03 µM (active); in [4], 5.03 µM (active); in test [5] it was 1.75 µM (active); in test [6], 1.26 µM (active); in test [8], 4.27 µM (active). Besides, the concentration at half-maximal activity (AC50) in test [9] was 5.16 µM (active); in test [10], 4.51 µM (active); in test [19], 3.54 µM (active); in test [11], 20 µM (active); in test [12], 7.89 µM (active); in [13], 5.35 µM (active). Also, the figures for the half-maximal activity concentration (AC50) in test [15] and in test [18] were 28.1 µM (active) and 11.5 µM (active), respectively.

On to `CCCCCCCCCCCCCC[N+](C)(C)C`, for which the half-maximal activity concentration (AC50) was 5.36 µM (active) in test [1]; 5.92 µM (active) in test [2]; 5.05 µM (active) in test [3]; 9.9 µM (active) in test [4]; 1.59 µM (active) in test [5]; 4.98 µM (active) in [6]. Besides, the AC50 in test [7] was 14.1 µM (active); in test [8], 1.05 µM (active); in [9], 2.81 µM (active); in test [10], 5.22 µM (active); in test [19], 5.39 µM (active); in test [11], 7.37 µM (active). Further, the half-maximal activity concentration (AC50) was 4.06 µM (active) in test [12]; 2.85 µM (active) in test [13]; 12.8 µM (active) in test [14]; 4.81 µM (active) in test [15]; 5.24 µM (active) in test [16]; 3.96 µM (active) in test [17]. Besides, in test [18], the AC50 is 5.45 µM (active).

With `CCCCCCCCCCCCN1CCCC1=O`, the result in [1], in test [3], in test [4] and in test [6] was inactive. The AC50 was 30.9 µM (active) in test [2]; 14.4 µM (active) in test [5]; 34.6 µM (active) in test [7]; 14.6 µM (active) in test [8]; 31 µM (active) in test [9]; 34 µM (active) in test [10]. In addition, the half-maximal activity concentration (AC50) in test [19] is 32.7 µM (active); in test [11] it was 39 µM (active); in test [20], 34.8 µM (active); in test [12], 33 µM (active); in test [13], 30.6 µM (active); in test [14] it was 36.8 µM (active). For the same compound, the concentration at half-maximal activity (AC50) is 35.5 µM (active) in test [15], 33.4 µM (active) in test [16], 35.2 µM (active) in [17] and 31.3 µM (active) in test [18].
